Only some compounds are listed: those with a hit (about 4.7% of all), similar ones and a draw of the others.
S2 tox = viability counter-screen for ATXN expression inhibitors | S2 cells (HEK-293 line with an ATXN2-luciferase reporter) viability, CellTiter-Fluor protease fluorescence, 24 h | Potency, µM (series often up to 56.7 µM), most hits filed as cytotoxic | 0.49% of 400,000 active; also: potency is read from the fitted curve at half-maximal effect; nearly all actives have a fitted effect of over 40% in size
HepG2 tox = counter-screen for TGF-b inhibitors: cytotoxicity in HepG2 cells | 0.76% of 410,000 active | AID 588856 | HepG2 CAGA-GFP viability, ATP luminescence, 18 h | Potency, µM (titrated, usually from 46.1 µM), inactives show at the top dose activity change, negative = cytotoxicity, hits mostly cytotoxic; also: potency is read from the fitted curve at half-maximal effect
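HepG2 CAGA-GFP cells (1000/well, DMEM with 1% FBS) received compound, then TGF-beta at 500 pg/mL final, and were incubated 18 hours at 37 degrees C. Viability was read by CellTiter-Glo luminescence. Media-only wells were set as complete cell-killing and DMSO as no toxicity.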
D3 ag = agonists of human D3 dopamine receptor. P35462. max activation, %. D3R DiscoveRx beta-arrestin cells, luminescence, 90 min. 0.58% of 410,000 active; in the data active = max activation above about 30%; also: 0% is about no effect
Target sequence (P35462 whole entry, looked up): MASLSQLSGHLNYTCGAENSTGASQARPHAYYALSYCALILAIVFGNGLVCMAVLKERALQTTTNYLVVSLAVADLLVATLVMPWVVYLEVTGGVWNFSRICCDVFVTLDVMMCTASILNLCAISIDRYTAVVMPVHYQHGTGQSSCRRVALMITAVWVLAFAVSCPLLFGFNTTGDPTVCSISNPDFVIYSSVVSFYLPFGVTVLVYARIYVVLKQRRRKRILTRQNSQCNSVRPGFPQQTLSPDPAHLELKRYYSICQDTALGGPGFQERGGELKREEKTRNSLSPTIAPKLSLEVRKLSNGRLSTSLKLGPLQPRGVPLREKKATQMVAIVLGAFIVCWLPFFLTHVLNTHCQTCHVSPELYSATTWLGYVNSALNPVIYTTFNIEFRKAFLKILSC
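Agonist mode: compounds and dopamine controls were applied to plated cells for 90 min at 37 degrees C after an overnight attachment at 1500 cells/well. Luminescent read-out followed 30 - 60 minutes at room temperature with DiscoveRx detection reagent.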
ATXN2 expr inh = inhibitors of ATXN2 expression; HEK-293 ATXN2-luciferase reporter, luminescence, 24 h; Potency, µM (highest dose often 57 µM), without a hit: top-dose activity change, negative = inhibition, actives largely listed as inhibitors; 0.72% of 360,000 active; also: potency is read from the fitted curve at half-maximal effect; % is scaled to controls: 0 for no effect and ±100 for the full control effect; nearly all actives have a fitted effect of over 55% in size
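ATXN2-luciferase reporter cells (luciferase flanked by upstream and downstream ATXN2 gene portions) were treated 24 h at 37 °C with compounds at up to 57 uM. SteadyGlo luminescence gave expression; GF-AFC fluorescence gave viability.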
TGFb SMAD3 inh = inhibitors of TGF-b signaling; HepG2 CAGA-GFP TGF-b/SMAD3 reporter, GFP fluorescence, 18 h; TGF-beta stimulated, 500 pg/mL final; Potency, µM (series often up to 46.1 µM), inactives show at the highest dose activity, negative = inhibition, hits mostly inhibitors; 1.2% of 410,000 active; also: potency is read from the fitted curve at half-maximal effect; % is scaled to controls: 0 for no effect and ±100 for the full control effect; nearly all actives have a fitted effect of over 65% in size
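TGF-beta reporter screen: HEPG2 CAGA-GFP, 1% FBS, 500 pg/mL TGF-beta final, 18 h; per-cell GFP summed per well; curves fitted and categorized by class.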
DRD3 antagonist = blocks the human D3 dopamine receptor. 2.5% of 360,000 active. D3R cells, DiscoveRx beta-arrestin luminescence, antagonist mode; active compounds read low. max response, negative = inhibition, %. AID 652054; in the data active = max response below about -50%; inconclusive = no clear call, values can overlap the other calls; also: % is scaled to controls: 0 for no effect and ±100 for the full control effect
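Cells plated overnight at 1500 cells/well, then exposed to library compounds with dopamine controls for 90 minutes at 37 degrees C. DiscoveRx reagent added for 30–60 minutes at room temperature; luminescence read, quantitative HTS format.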
Active calls of the source: *; i = inactive; ? = inconclusive; / = no result shown. Unless noted, calls follow the shape of the dose curve; as a rule, active = well fitted curve in the direction sought with a large enough effect; inconclusive = small, poorly fitted or top-dose-only effect, or another doubt; inactive = no such curve, though single readings can be large; an effect the other way counts as inactive or inconclusive.

SMILES	S2 tox	HepG2 tox	D3 ag	ATXN2 expr inh	TGFb SMAD3 inh	DRD3 antagonist
NC(Cc1ccc(C(F)(F)F)cc1)c1csc(Nc2cc(NCc3ccco3)ncn2)n1 (stereo unspecified)	25µM*	20µM*	2	14µM*	?	25
Cn1c(=O)[nH]c(=O)c2c1nc(CN1CCN(c3ccccc3)CC1)n2Cc1c(F)cccc1Cl	/	-9%	-14	/	9%	/
Cc1cc(N2CCN(c3ccccc3)CC2)nc(-n2nc(C)cc2C)n1	i	-34%	-25	?	?	-86*
COc1ccc(OCC(=O)N(Cc2cccs2)c2ccc(OC)cc2)cc1	/	-10%	7	/	-28%	/
O=C(O)c1ccc(-c2cccc([N+](=O)[O-])c2)o1	i	1%	-4	7%	4%	7
CCC(C)(C)n1nnnc1C(c1cc2ccc(OC)cc2[nH]c1=O)N1CCN(C2CCCCC2)CC1 (stereo unspecified)	?	-24%	-24	-1%	?	-64*
C[C@H](CO)N1C[C@H](C)[C@@H](CN(C)Cc2ccc3c(c2)OCO3)Oc2c(NS(=O)(=O)c3cn(C)cn3)cccc2C1=O	i	3%	20	8%	?	18
CCOc1ccccc1N(C)C(=O)c1cc2c(=O)n(CC)c3ccccc3c2s1	/	11µM*	-3	/	?	-11
O=[N+]([O-])c1c(Cl)cccc1-c1c[nH]cc1Cl	/	/	-4	/	/	/
O=C1CCSC2(C(=O)N(Cc3ccc(F)cc3)c3ccccc32)N1c1ccccc1 (stereo unspecified)	/	-48%	7	/	?	/
CCC/C=C/c1ccc(CN2C(CC(C)C)C(=O)N(Cc3cn(CCC4OCCCO4)nn3)CCS2(=O)=O)cc1 (stereo unspecified)	/	16µM*	2	?	13µM*	9
Brc1ccc(CN2CCN(Cc3c[nH]c4ccccc34)CC2)cc1	i	-68%	-41	-27%	?	-64*
Cn1c(NCC(O)c2ccccc2)nc2c1c(=O)n(Cc1ccc(Cl)cc1)c(=O)n2C (stereo unspecified)	?	3%	7	-9%	0%	1
COc1ccc(OCC(O)CNCCOc2ccccc2OC)c(C(C)(C)C)c1 (stereo unspecified)	/	-117%	-4	/	13µM*	-81*
CCN1CSC(=S)N(Cc2ccccc2)C1	i	-11%	3	-6%	-19%	-24
COc1ccc(CNC(=O)CN2C(=O)c3ccc([N+](=O)[O-])cc3C2=O)cc1	i	15%	31*	-3%	6%	-3
COC(=O)/C=C1\NC(=O)C(C)S1 (stereo unspecified)	?	-24%	4	-38%	0.56µM*	4
CCOc1ccc(Cl)cc1C1CC(=O)Nc2cc(OC)c(OC)c(OC)c21 (stereo unspecified)	i	5%	3	13%	6%	/
CSc1ccc(OC2(C)CCN(Cc3ccc(C(C)C)cc3)C2)cc1 (stereo unspecified)	i	-37%	-12	-18%	-3%	-61*
COc1ccc(OC)c(S(=O)(=O)N2CCN(c3ccccn3)CC2)c1	i	-36%	-3	7%	?	-104*
CN1CCN(C(=O)C(=O)Nc2c3c(nn2-c2ccc(F)cc2)CSC3)CC1	i	3%	4	0%	7%	/
C[C@@H]1CN([C@@H](C)CO)S(=O)(=O)c2ccc(Br)cc2O[C@H]1CN(C)Cc1ccccc1F	?	-111%	-4	?	?	-12
CCCCCc1cc[n+](CC(=O)c2ccccc2)cc1	/	-32%	/	/	0%	/
O=C1COc2ccc(C(=O)/C=C/c3ccccc3)cc2N1	i	-15%	0	-1%	8.9µM*	-27
COc1ccc2c(c1)CCc1c(C(=O)Nc3ccn(Cc4ccc(C)cc4)n3)noc1-2	18µM*	-39%	16	10µM*	-17%	29
SMILES	S2 tox	HepG2 tox	D3 ag	ATXN2 expr inh	TGFb SMAD3 inh	DRD3 antagonist
Cc1ccc(-c2ccc(C(=O)Nc3ccccc3)o2)c2ccccc12	i	-10%	1	-8%	?	8
CCOCCCNCc1ccc(OC)c(OC)c1	i	0%	-4	4%	-10%	-18
COc1cccc(NC(=O)CN2C(=O)CSc3ccc(S(=O)(=O)N4CCCC4)cc32)c1	/	-9%	-25	/	?	/
COc1cc2oc(=O)ccc2cc1-c1c(OC)ccc2ccc(=O)oc12	?	-15%	2	-2%	10%	16
COc1cccc(C(=O)c2cn(CC(=O)Nc3ccc4c(c3)OCCO4)c3nc(C)ccc3c2=O)c1	?	2%	8	-12%	-2%	/
O=C(NCc1cc(C(F)(F)F)ccc1Cl)c1cccc2c1C(=O)c1ccc(N3CCC(N4CCCCC4)CC3)cc1S2(=O)=O	?	16µM*	-3	25µM*	?	21
CCOC(=O)c1nn(-c2ccccc2)c(=O)c2c(NC(C)=O)scc12	i	3.2µM*	-6	-24%	2%	-8
Cc1cc(/C=C\c2ccc3cc(N(C)C)ccc3[n+]2C)c(C)n1-c1ccccc1	4µM*	-25%	-42	1µM*	?	-61*
COc1cc(Nc2nc(SCC(=O)c3ccc(Br)cc3)nc3ccccc23)cc(OC)c1	/	10µM*	11	/	?	/
CCCS(=O)(=O)N1CCN(C(=O)COc2ccccc2)CC1	i	-5%	34*	5%	4%	-20
CC(=O)c1c(C)oc2ccc(N(C(C)=O)S(=O)(=O)c3ccc(Cl)c([N+](=O)[O-])c3)cc12	/	-21%	-27	25µM*	7%	?
Cc1cc(NC(=O)C2Oc3ccccc3OC2C)no1 (stereo unspecified)	i	5%	1	20%	6%	-138*
Cc1noc2ncnc(Sc3c(Cl)cccc3Cl)c12	i	11µM*	1	7%	?	113
COc1ccc(/C=N/NC(=O)c2ccn[nH]2)cc1COc1ccc(Cl)cc1Cl	i	-41%	7	-5%	14µM*	36

Bioassay records from PubChem.
